# According to PubChem BioAssay AID504339 (National Center for Advancing Translational Sciences (NCATS), 2011):
# The campaign covered roughly 390,000 compounds. About 17,000 (4.4%) were called active. A call without a number means that no potency is given here. Another 8% or so got no clear call; they are omitted. The sample holds actives, similar compounds and a random draw of the others, so the mix is not that of the screen. The call rests on the fitted dose curve; in most records, active means well fitted inhibition curve with a large enough effect; inconclusive means small, poorly fitted or top-dose-only effect; inactive means no such curve, though single readings can be large or run the other way.
# Target: Lysine-specific demethylase 4A (Homo sapiens) (UniProt O75164)
# Sequence (O75164 whole entry, looked up, the tested form may be a part): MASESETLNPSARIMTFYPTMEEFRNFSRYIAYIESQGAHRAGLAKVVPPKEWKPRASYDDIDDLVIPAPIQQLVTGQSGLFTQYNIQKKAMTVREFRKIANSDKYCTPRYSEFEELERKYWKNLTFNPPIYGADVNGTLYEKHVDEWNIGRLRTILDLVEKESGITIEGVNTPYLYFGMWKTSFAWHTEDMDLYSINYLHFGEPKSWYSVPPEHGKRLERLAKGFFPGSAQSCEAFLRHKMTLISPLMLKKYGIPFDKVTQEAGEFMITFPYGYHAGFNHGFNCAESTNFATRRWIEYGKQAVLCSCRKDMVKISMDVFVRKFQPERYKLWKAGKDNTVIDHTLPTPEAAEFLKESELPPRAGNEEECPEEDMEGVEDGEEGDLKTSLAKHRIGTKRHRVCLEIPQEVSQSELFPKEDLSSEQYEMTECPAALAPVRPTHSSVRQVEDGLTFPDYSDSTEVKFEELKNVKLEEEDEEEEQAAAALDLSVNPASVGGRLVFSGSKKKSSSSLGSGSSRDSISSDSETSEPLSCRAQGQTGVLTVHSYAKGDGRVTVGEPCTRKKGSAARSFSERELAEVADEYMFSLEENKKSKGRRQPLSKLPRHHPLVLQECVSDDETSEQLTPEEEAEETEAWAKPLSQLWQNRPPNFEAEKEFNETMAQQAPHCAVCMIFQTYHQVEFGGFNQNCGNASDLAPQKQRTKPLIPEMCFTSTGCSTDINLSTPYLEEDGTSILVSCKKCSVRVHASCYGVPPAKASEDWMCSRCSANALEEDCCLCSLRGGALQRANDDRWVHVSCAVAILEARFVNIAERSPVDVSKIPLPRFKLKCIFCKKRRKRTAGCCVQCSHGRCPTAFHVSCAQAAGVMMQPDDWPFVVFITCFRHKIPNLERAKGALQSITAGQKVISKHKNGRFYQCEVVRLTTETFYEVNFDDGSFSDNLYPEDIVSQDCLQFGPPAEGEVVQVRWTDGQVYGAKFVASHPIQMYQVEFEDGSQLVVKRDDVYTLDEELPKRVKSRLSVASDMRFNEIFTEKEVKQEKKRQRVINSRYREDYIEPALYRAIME
# Test: qHTS Assay for Inhibitors of JMJD2A-Tudor Domain; further: nearly all actives have a fitted effect of over 50% in size
# Conditions: AlphaScreen JMJD2A-Tudor / H3K4me3 peptide binding; series mostly up to 114 µM
# Potency means the concentration at half of the fitted maximal effect.
row,Compound,Potency
1,Cc1c(-c2nsc(NC(=O)c3cccc(Cl)c3)n2)nnn1-c1ccccc1C(F)(F)F,inactive
2,COc1ccc(N2CCN(C(=O)CSCc3nc(-c4ccccc4Cl)oc3C)CC2)cc1,50.1 µM (active)
3,CCC(C)(C)NC(=O)C(c1cccc(OC)c1OC)N(CC(C)C)C(=O)CCC(=O)Nc1cc(C)on1 (stereo not given),11.2 µM (active)
4,CC1=NOC(=O)/C1=C\c1ccccc1,25.1 µM (active)
5,CCOC(=O)c1c(NC(=O)/C=C/c2ccc(OC)cc2)sc2c1CCC(C)C2 (stereo not given),inactive
6,O=C1C(F)N([S+](=O)([O-])c2ccc3c(c2)OCCO3)CCN1[S+](=O)([O-])c1c(F)cccc1F (stereo not given),inactive
7,CNCC(O)CN1CCN(c2ccccc2OC)CC1 (stereo not given),inactive
8,COc1ccc(-c2noc(CCC(=O)N(C)c3ccccc3C)n2)cc1,inactive
9,CC(C)Cn1c(-c2ccc(S(=O)(=O)N3CCOCC3)cc2)csc1=Nc1cc(Cl)ccc1Cl,inactive
10,COc1ccccc1NC(=O)CSC1=Nc2ccccc2C2=NC(CC(=O)NCc3cccs3)C(=O)N12 (stereo not given),inactive
11,C=CC1=C(C(=O)O)N2C(=O)[C@@H](NC(=O)/C(=N/OCC(=O)O)c3csc(N)n3)[C@H]2SC1,25.1 µM (active)
12,Cc1ccc(NC(=O)CN2C(=O)C(c3ccc(F)cc3)=NC23CCCCCC3)c(C)c1,inactive
13,COc1ccccc1/C=C/C=N/NC(=O)CN1CCN(Cc2ccccc2)CC1,inactive
14,Cc1cc(C)cc(N(CC(=O)NC2CCCC2)C(=O)CCC(=O)Nc2nccs2)c1,inactive
15,O=S(=O)(NCCS(=O)(=O)N1CCN(c2ccccc2)CC1)c1ccc(Cl)cc1,inactive
16,O=C(Nc1ccc(OC(F)(F)F)cc1)C1CCCN(S(=O)(=O)c2ccc(Br)s2)C1 (stereo not given),inactive
17,CCOC(=O)c1cc2c(=O)n3ccccc3nc2n(CCCOC)c1=NC(=O)C(C)(C)Oc1ccc(Cl)cc1,inactive
18,Cc1ccc(C(=O)N2c3ncnn3C3(CCCCC3)[C@@H]3CCCC[C@@H]32)cc1,inactive
19,COc1ccccc1N1CCN(Cc2ccc(OC)c3ccccc23)CC1,3.16 µM (active)
20,COc1cc(C#Cc2ccc3cc(CCCO)oc(=O)c3c2)cc(OC)c1,inactive
21,CSc1ccc(/C=N/N2CCN(Cc3ccccc3Cl)CC2)cc1,25.1 µM (active)
22,CSc1ccc(CNCCN2CCOCC2)cc1,inactive
23,CC(C)CCNC(=O)CSc1nc2ccccc2nc1Cc1ccc(Cl)cc1,inactive
24,O=C(Nc1ccc(N2CCOCC2)cc1)c1ccc2c(c1)OCO2,20 µM (active)
25,COc1ccccc1CNC(=O)Cn1nc(C)c2nn(-c3ccc(Cl)cc3)c(C)c2c1=O,inactive

row,Compound,Potency
1,COCCNCCOCCOc1cccc(OC)c1,inactive
2,O=C1CC(Sc2ncn[nH]2)C(=O)N1c1ccccc1 (stereo not given),39.8 µM (active)
3,O=C(Nc1ccc(Br)cc1)c1ccc(Br)c(S(=O)(=O)NCc2ccccc2)c1,inactive
4,O=C(O)CSc1ccc(S(=O)(=O)N2CCCC2)cn1,inactive
5,COc1ccc(NC(=O)CN(C)C(=O)c2cc(-c3ccc(C)o3)nc3ccccc23)cc1,89.1 µM (active)
6,COC(=O)c1nc(NC(=O)c2ccccc2)n[nH]1,inactive
7,CC(=O)Nc1cccc(/C(C)=N/NC(=O)c2c(-c3ccccc3Cl)noc2C)c1,inactive
8,CCCCNC(=O)CSc1nccn1Cc1ccccc1,inactive
9,COc1ccccc1C1/C(=C(/O)c2ccc(C)cc2)C(=O)C(=O)N1Cc1ccco1 (stereo not given),inactive
10,Cc1ccc(N=C2NC(=O)/C(=C/C=C/c3ccco3)S2)cc1C,39.8 µM (active)
11,COc1cc(OC)cc(C(=O)Nc2c(C(=O)Nc3ccc(F)cc3)oc3ccccc23)c1,inactive
12,COc1ccc(NC(=O)Cn2c(=O)n(CCC(C)C)c(=O)c3cccnc32)cc1Cl,inactive
13,O=C(CSC1=Nc2ccccc2C2=NC(c3ccccc3)C(=O)N12)NCC1CCCO1 (stereo not given),inactive
14,COc1ccc(CNC(=O)Cn2nnc(-c3ccc(S(C)(=O)=O)cc3)n2)cc1,inactive
15,COc1cccc(CNS(=O)(=O)c2ccc3c(c2)CC(C)N3C(=O)C2CCC2)c1 (stereo not given),inactive
16,O=C(Nc1ccc(N2CCCC2=O)cc1)c1cncc(Br)c1,inactive
17,CCOc1cc(/C=N/Nc2cc(C)nc3ccc(C)cc23)ccc1O,inactive
18,COc1cc(Cl)c(C)cc1Nc1nnc(-n2nc(C)cc2C)c2ccccc12,inactive
19,O=C(Nc1ccc(C(=O)OCc2cc(=O)n3nc(C4CC4)sc3n2)cc1)c1ccc(F)cc1,inactive
20,COc1ccc(CCNC(=O)CCc2c(C)nc3c(c(C)nn3-c3ccc(C)c(C)c3)c2C)c(OC)c1OC,inactive
21,Cc1cc(/C=C2/SC(=O)N(CC(=O)N3CCCC3)C2=O)c(C)n1C,inactive
22,Cc1cccc(C(=O)Nc2ccc(-c3nc4ccccc4s3)c(C)c2)c1,inactive
23,COCCCn1c(SCC(=O)NC2CCCC2)nnc1-c1ccccc1,inactive
24,Brc1ccc(OCCn2ccnc2)cc1,inactive
25,Cc1cccc(-n2cnc(C(=O)Nc3cccnc3)c2)n1,inactive

row,Compound,Potency
1,CC(=O)c1nn(-c2ccc(OC(F)(F)F)cc2)nc1Nc1ccccc1,inactive
2,C=CCc1cc(C)ccc1OCCCn1ccnc1,20 µM (active)
3,O=C1Nc2cc(C(=O)N3CCN(c4ccc(F)cc4)CC3)ccc2NC1CSCc1cccc(F)c1 (stereo not given),20 µM (active)
4,O=C(CSc1ncc(CO)n1Cc1ccc(F)cc1)NCc1ccco1,inactive
5,CCOC(=O)c1[nH]cnc1C(=O)NC1CCCCC1,3.98 µM (active)
6,Cc1ccc(CSc2nc3cccnc3n2Cc2ccc(C(=O)NC3CC3)cc2)cc1,inactive
7,Cc1cccc(NC(=O)c2ccc(F)c(S(=O)(=O)N(C)C3CCCCC3)c2)c1,inactive
8,Cc1cccc(NC(=O)CSc2nc(-c3ccco3)cc(C(F)(F)F)n2)c1C,inactive
9,CCOc1ccc(C2/C(=C(/O)c3ccc4c(c3)CC(C)O4)C(=O)C(=O)N2CCCn2ccnc2)cc1 (stereo not given),inactive
10,COc1ccc(N(CC(=O)NCCc2ccc(Cl)cc2)S(=O)(=O)c2c(C)nn(C)c2C)cc1,inactive
11,Cc1ccc(CSc2nnc(-c3cnccn3)n2C)cc1,inactive
12,CCn1c(CNC(=O)C23CC4CC(CC(C4)C2)C3)nnc1SCC(=O)Nc1ccc(OC)cc1,inactive
13,O=C(N/N=C/c1ccc(Cl)cc1)c1nc2ccc([N+](=O)[O-])cc2c(=O)[nH]1,28.2 µM (active)
14,CCC(=C/c1sc2ccc3ccccc3c2[n+]1C)/C=C1\Sc2ccc3ccccc3c2N1C,50.1 µM (active)
15,Cc1cc(C)cc(NC(=O)c2cnc3sc(N4CCCC4)nn3c2=O)c1,inactive
16,CCNS(=O)(=O)c1cc(-c2nnc(Nc3cccc(C(F)(F)F)c3)c3ccccc23)ccc1C,inactive
17,CCOc1ccc(NC(=O)C2CCN(S(=O)(=O)c3cc(-c4noc(C)n4)ccc3C)CC2)cc1,inactive
18,Cc1ccc2cccc(NC(=O)c3cccc4ccccc34)c2n1,inactive
19,COc1ccc(CNC(=O)COCc2cc(-c3cccs3)on2)cc1OC,inactive
20,CCOc1cc(C(=O)NCCc2csc3nc(-c4ccc(C)cc4)nn23)cc(OCC)c1OCC,inactive
21,Cc1cc(NC(=O)[C@H](C)NC(=O)c2ccco2)ccc1Br,inactive
22,CCOc1ccc(C(=O)/C=C/c2cn(CC(O)CN3CCCCCC3)c3ccccc23)cc1 (stereo not given),70.8 µM (active)
23,COc1ccc(-c2csc(-c3c(N)c(C(=O)c4ccc(OC)c(OC)c4)n4ccccc34)n2)cc1,inactive
24,CCCCNC(=O)c1ccc2c(c1)NC(=O)C(C(C)C)N2 (stereo not given),inactive
25,CC(=O)c1sc(N/N=C/c2ccc(C(C)C)cc2)nc1C,inactive

row,Compound,Potency
1,Cc1c(C)n2c(SCC(=O)NC3CCCC3)nnc2[nH]c1=O,14.1 µM (active)
2,CCOC(=O)c1[nH]c(C)c(CCC(=O)N2CCN(c3ccccc3)CC2)c1C,inactive
3,O=S(=O)(Nc1cc(Cl)ccc1N1CCOCC1)c1ccccc1Cl,inactive
4,COc1ccc(N2CCN(Cc3nc4c(c(=O)[nH]c(=O)n4C)n3Cc3ccc(Cl)cc3)CC2)cc1,inactive
5,N#Cc1c(C(F)(F)F)cc(-c2ccc(Cl)cc2)nc1SCC(=O)O,inactive
6,COc1ccc(OC)c(NC(=O)CN2CCCN(Cc3cc(C)ccc3C)S2(=O)=O)c1,inactive
7,O=c1c2cccnc2n(Cc2cccc(F)c2)c(=O)n1Cc1ccccc1Cl,inactive
8,O/N=C1\CC2(Cc3nonc31)OCCO2,inactive
9,CN(C(=O)CN1C(=O)/C(=C/c2ccc(Cl)cc2)SC1=S)C1CCS(=O)(=O)C1 (stereo not given),inactive
10,CCOC(=O)c1ccccc1CN1C(=O)c2ccccc2S1(=O)=O,inactive
11,CCC1CCCCN1C(=O)Cn1c(=O)n(CCCCCC(=O)NCc2ccccc2)c(=O)c2sccc21 (stereo not given),inactive
12,Cc1cc(NS(=O)(=O)c2ccc(NC(=O)c3ccccc3C)cc2)nc(C)n1,inactive
13,COc1ccc(N=Nc2c(-c3ccc(OC)cc3)[nH]oc2=O)cc1,inactive
14,COc1ccc(-c2cc(C3CCN(c4ncccc4[N+](=O)[O-])CC3)[nH]n2)cc1,56.2 µM (active)
15,Cc1c(C)n(Cc2ccc(Cl)cc2)c2ccc(C(=O)NCCCN3CCOCC3)cc12,89.1 µM (active)
16,COC(=O)c1cccc(NC(=O)c2cccc(N3C(=O)CCC3=O)c2)c1,inactive
17,CCC1CCCCN1Cc1c(O)ccc2c(=O)c(Oc3ccccc3Cl)c(C(F)(F)F)oc12 (stereo not given),inactive
18,CCc1nnc2c3ccccc3nc(N3CCN(c4ccc(C)cc4C)CC3)n12,inactive
19,CCN1/C(=C\c2ccc3ccccc3[n+]2CC)Sc2cc(C)ccc21,20 µM (active)
20,CC1Cc2cc(/C(O)=C3\C(=O)C(=O)N(Cc4cccnc4)C3c3ccccc3F)ccc2O1 (stereo not given),inactive
21,CN1CCN(/N=C/c2ccc(C#N)cc2)CC1,inactive
22,CCOC(=O)c1ccc(NC(=O)CC2C(=O)N(c3cccc(OC)c3)C(=O)N2C2CCCCC2)cc1 (stereo not given),inactive
23,O=C(CN1C(=O)c2ccc([N+](=O)[O-])cc2C1=O)Nc1nnc(C2CC2)s1,79.4 µM (active)
24,CCc1ccc(NS(=O)(=O)c2ccc3[nH]cc(C(=O)NCCc4cccc(C)c4)c(=O)c3c2)cc1,inactive
25,Cc1ccc(-n2ncc3c(N4CCC(C(N)=O)CC4)ncnc32)cc1,inactive
